For 94 molecules, inhibition results are on record in PubChem BioAssay AID1566 (Sanford-Burnham Center for Chemical Genomics, 2009).

Among all 290,000 compounds or so, about 1,800 (0.62%) were called active. The sample as a whole holds a higher share of actives than the screen did. Values without a mark were called inactive. No stated cut-off is given here; in the data, active means inhibition above about 50%; inactive means the rest.

This experiment in a line: inhibition of NOD2-driven NF-kB reporter – cell-based, luminescence, uHTS, HEK293 (AID 1566). As to conditions: HEK293 NOD2/NF-kB luciferase reporter, at 4 µM, hits give high values. (A reporter such as luciferase makes a cellular process visible.)
The inhibition is the drop in the measured response relative to a control, in per cent. In the case of `CCCOc1ccc(/C=N/Nc2ccccc2[N+](=O)[O-])c(OCCC)c1`, the inhibition is 30.3%.

With `O=S(=O)(c1ccccc1)N1CCC(O)(CSc2ccc(Cl)cc2)CC1`, the inhibition was 56.9% (active). With `COC(=O)Cc1ccc(NC(=O)c2ccc(C)c(C)c2)cc1`, the inhibition is -48.4%. Turning to `c1ccc2c(c1)SCc1nnc(-c3ccncc3)n1-2`, the inhibition is 5.9%. Next, `CCOc1ccc(/C=N/n2c(C)nnc2C)cc1OC`: 8%; `CCN1CCN(S(=O)(=O)c2cc(OCC(=O)NC3CCCCC3)c(C)cc2Cl)CC1`: 35.8%; `CCN(CC)C(=O)c1ccc2c(=O)n(Cc3ccc4c(c3)OCO4)c(=S)[nH]c2c1`: 10.2%. Regarding `CC1(C)N=C(N)N=C(N)N1c1ccc(Oc2ccc(Cl)cc2)c(Cl)c1`, the inhibition is 58.7% (active). As to `O=S(=O)(NCc1ccccn1)c1cc(Cl)ccc1Cl`, the inhibition is -6%.

Turning to `CC(C)C(c1nnnn1C1CCCCC1)N1CCOCC1` (centres undefined), the inhibition is 0.1%.

Turning to `Cc1sc2ncnc(NCC(c3ccccc3)N(C)C)c2c1C` (centres undefined), the inhibition is 10.2%.

For the molecule `O=C(COC(=O)c1ccc(Br)cc1)NC1CCCC1`, the inhibition was 10.3%. Then `O=C(CCSc1nc(-c2ccco2)cc(C(F)(F)F)n1)N1CCN(c2ccccc2)CC1`, with -17.1%.

In the case of `CCCCCc1ccc(-c2ccc(/C=C/C(N)=O)cc2)nc1`, the inhibition was -57.2%. Then `C[C@]12CCC3C(CC[C@H]4CC(O)CC[C@]34C)C1CC/C2=N/O` (some centres undefined), with 26.5%; and `Cc1cccc(OCC(=O)Nc2nc3ccc([N+](=O)[O-])cc3s2)c1`, with 35%; and `CC(=O)c1c(C)[nH]c(C(=O)Nc2nc(C)cs2)c1C`, with -21.9%. Next, `COc1cc(/C=C/C(=O)O)ccc1OCc1ccccc1C#N`: 18%. `CSc1ccc(C2N=C(c3ccccc3)NO2)cc1` (centres undefined): the inhibition was -83.4%. For `CC(C)CN1CCN(CCCc2ccccc2)C(CCO)C1` (centres undefined), the inhibition is -35.5%.

With `COc1ccc(OC)c(NC(=O)c2cc3n(n2)C(C(F)(F)F)CC(c2ccc4c(c2)OCO4)N3)c1` (centres undefined), the inhibition was 35.2%.

As for `CNC(C)C#Cc1ccc2c(=O)c3c(OC)cccc3oc2c1` (centres undefined), the inhibition is -33.5%.

For the molecule `COc1ccc(S(=O)(=O)N2CCN(CC(O)COc3ccc(C#N)cc3)CC2)cc1OC` (centres undefined), the inhibition is 1.5%. Regarding `CC(=O)N[C@@H](C)c1nc2ccccc2n1CCCN1CCN(c2nc(-c3ccc(C)cc3)cs2)CC1`, the inhibition is 44.3%.

Take `CC(=O)Nc1cccc(NC(=O)CSc2nnc(NC(=O)C3CC3)s2)c1`: the inhibition is 2.1%. With `CCOc1cccc(/C=N/NC(=O)c2cc(C3CC3)[nH]n2)c1O`, the inhibition was 63.2% (active). Take `Cc1cc(N2CCN(c3nc(-c4ccc([N+](=O)[O-])cc4)cs3)CC2)c2ccccc2n1`: the inhibition was 15.6%. Regarding `CCOC(=O)c1cnc2nc(C)[nH]n2c1=O`, the inhibition was -11%. For the molecule `Cc1nc2nc(SCc3ccc([N+](=O)[O-])cc3)[nH]c2cc1Br`, the inhibition was -1%. Regarding `Cc1nnn(C23C[C@@H]4C[C@@H](CC(C(=O)N5CCN(c6ccccc6)CC5)(C4)C2)C3)n1`, the inhibition is -0.7%. For `Cc1ccc(NC(=O)N2CCCC2C(=O)Nc2ccc3c(c2)OCCO3)cc1` (centres undefined), the inhibition was -15.1%.

With `Cc1sc2ncnc(NCC(O)c3ccccc3)c2c1C` (centres undefined), the inhibition is 40.2%.

Consider `COc1cccc(-c2nc(-c3ccccn3)no2)c1`, for which the inhibition was -16.1%. `CCCNC(=O)c1cc(S(=O)(=O)N2CCc3ccccc32)cn1C`: the inhibition was 52.1% (active). Next, `CCC(C)[C@H](NC(=O)C1CC(=O)N(c2ccc(OC)cc2)C1)C(=O)N1CCCCC1` (some centres undefined): 12.9%; `C/C(CC(=O)Nc1ccc(Cl)c(Cl)c1)=N\NC(N)=S`: -15.1%. In the case of `O=C(O)CSc1cc(NS(=O)(=O)c2ccc(Br)cc2)c2ccccc2c1O`, the inhibition is 57.2% (active). In the case of `O=C(CC(Nc1ccc(Cl)cc1)C(=O)O)c1ccccc1` (centres undefined), the inhibition is 20.4%.

For the molecule `CN=c1scc(-c2cccs2)n1/N=C/c1ccc(O)c(O)c1O`, the inhibition is -25.9%. Next, `CCC(C)(C)c1ccc(OCCCC[n+]2ccc(C)cc2)c(C(C)(C)CC)c1`: 29.7%; `CC(=O)c1c(C)[nH]c(C(=O)OCC(=O)Nc2ccc([N+](=O)[O-])cc2Cl)c1C`: 11%; `COCCn1c(C)cc(C(=O)COC(=O)c2ccc[nH]c2=O)c1C`: 29.6%. As to `Cn1c(C(=O)N2CCN(c3ccc(F)cc3)CC2)cc2ccccc21`, the inhibition was 1.5%. Next, `O=C(N/N=C/c1ccco1)c1ccc(NC(=O)c2ccccc2Cl)cc1`: -2.4%; `CCn1c(=O)n(CC)c2cc(S(=O)(=O)N3CCCCC3)c(C)cc21`: -12.1%; `Cc1sc2ncnc(N[C@@H](CCC(=O)O)C(=O)O)c2c1C`: 2.8%. Take `COC(=O)c1ccccc1NS(=O)(=O)c1ccc(NC(C)=O)cc1`: the inhibition is 1.9%. In the case of `CCOC(=O)Cc1ccc(NC(=O)c2ccc([N+](=O)[O-])cc2)cc1`, the inhibition was -1.9%. `Cc1cc(OCC(=O)NCCc2ccc(S(N)(=O)=O)cc2)c2c(C)c(C)c(=O)oc2c1`: the inhibition is 8.3%. Take `COc1ccc(-n2c(C)cc(/C=C3\SC(=S)NC3=O)c2C)cc1`: the inhibition was -195%. On to `COC(=O)Cc1[nH]n(-c2nc3ccccc3s2)c(=O)c1C(C)=O`, for which the inhibition is -18.8%. For the molecule `COc1ccc(-c2nc3ccccc3s2)cc1`, the inhibition is -217%. For the molecule `COc1cc(CC(=O)Nc2nc(-c3ccc(F)c(F)c3)cs2)cc(OC)c1OC`, the inhibition is 58.7% (active). `Cc1cccc(NC(=O)N2CCC(C(=O)c3ccc(F)cc3)CC2)c1`: the inhibition was -7.7%.

Regarding `O=C(c1ccc(Oc2ccc([N+](=O)[O-])cc2Cl)cc1)N1CCCC1`, the inhibition was 15.1%. In the case of `CCN(CC)CCn1c(=S)[nH]c2ccc(Br)cc2c1=O`, the inhibition is 7.1%.

With `Cc1ccccc1-n1cc(C(=O)c2cc(Cl)ccc2O)cc(C#N)c1=O`, the inhibition was 1.1%. In the case of `COc1cccc(/C=N/Nc2ccc(S(=O)(=O)O)cc2)c1O`, the inhibition is 15.4%. Next, `COc1ccccc1N1CCN(C(=O)c2cc(C(=O)N3CCN(c4ccccc4OC)CC3)cc([N+](=O)[O-])c2)CC1`: 3.5%; `CCOc1ccc(-n2c(N)c(-c3nc4ccccc4[nH]3)sc2=S)cc1`: 9.9%; `CCCCc1oc2ccccc2c1C(=O)c1cc(I)c(OCCN(CC)CC)c(I)c1`: 14.9%. Consider `CC1CCN(S(=O)(=O)c2nnc(NC(=O)c3cccc([N+](=O)[O-])c3)s2)CC1`, for which the inhibition was 37.1%. Then `CCSc1nsc(NC(=O)Nc2ccccc2F)n1`, with -32.2%; and `CC(=O)c1sc(-c2ccc(F)cc2F)nc1C`, with -0.7%; and `COc1ccc(/C=N/NC(=O)CC#N)cc1Oc1nc(Cl)ncc1F`, with -4%.

Take `Cc1nc(SCC(=O)Nc2ccnc3ccccc23)n[nH]1`: the inhibition is 17.9%.

As to `CC1CCCN(c2ccc3nc4ccccc4c(=O)n3n2)C1` (centres undefined), the inhibition was 4.1%. On to `Cc1cc(C2=NNC(=NC3CC3)SC2)c(C)n1Cc1ccco1`, for which the inhibition was 85.3% (active). In the case of `Cc1cc(C)n(C(C)CC(=O)N2CCc3ccccc32)n1` (centres undefined), the inhibition was 14.5%. Regarding `Cc1ccc(S(=O)(=O)NCc2ccc(C(=O)N3CCN(c4ccccc4)CC3)cc2)cc1`, the inhibition was 12.6%. In the case of `Fc1ccc2[nH]c3c(N4CCN(Cc5ccc6c(c5)OCO6)CC4)ncnc3c2c1`, the inhibition was 55.3% (active). Regarding `CCCN1C(=O)/C(=C/c2ccc(C)o2)SC1=Nc1ccc(OCC)cc1`, the inhibition was 1.9%. For `CCCC(=O)N1CCN(c2ccc([N+](=O)[O-])cc2Cl)CC1`, the inhibition is -6.8%. `CC1=NNC(=O)C1C(c1ccccc1)C1C(=O)NN=C1C` (centres undefined): the inhibition is 20.3%. Take `CCOC(=O)Cc1nnc2c(Nc3ccc(Cl)cc3)nc3nonc3n12`: the inhibition is 14.5%. As for `CC(O)c1cccc(NC(=O)Nc2cccc(NC(=O)Nc3cccc(C(C)O)c3)c2)c1` (centres undefined), the inhibition was 73.1% (active).

On to `COc1ccc(-n2c(=S)[nH]c3cc(C(=O)Nc4cccc(C)c4)ccc3c2=O)cc1`, for which the inhibition was -42%. For `CCCc1nc2ccccc2c(=O)n1CCc1ccccc1`, the inhibition is -5.9%. Take `COc1ccc(Nc2cc3n(c(=O)n2)CCc2cc(OC)c(OC)cc2-3)cc1`: the inhibition is -35.6%. For the molecule `Cc1oc(-c2ccc(Cl)cc2)nc1CN1CCCC(C(=O)N2CCOCC2)C1` (centres undefined), the inhibition was 10.7%. Then `CSc1ccccc1-c1nnc(-c2ccc(Cl)c(Cl)c2)o1`, with -48.1%; and `O=C(COc1ccc(S(=O)(=O)NCc2ccccc2)cc1)NCC1CCCO1` (centres undefined), with -3%. On to `CC(=O)Nc1cccc(S(=O)(=O)N2CCCCCC2)c1`, for which the inhibition is 2.3%. On to `COc1cccc(OCC(=O)Nc2ccncc2)c1`, for which the inhibition is 19.9%.

For the molecule `Cc1nc2sc(-c3ccccc3)cc2c(=O)n1N`, the inhibition is -41.2%. `Cc1cccc(Oc2ccc(N)cc2)c1`: the inhibition is -4%.

For the molecule `Cc1occc1-c1nnc(SCC(=O)NCC2CCCO2)n1C` (centres undefined), the inhibition was 8.4%. Next, `CCOC(=O)c1ccc(N2C(=O)C(CC(N)=O)N(NC(=O)c3cccc(F)c3)C2=S)cc1` (centres undefined): 4.2%. As to `CCCc1n(CC(O)COCC2CC=CCC2)c2ccccc2[n+]1C` (centres undefined), the inhibition is 5.7%. As for `S=C(Nc1cc(Cl)cc(Cl)c1)N1CCN(c2ccccn2)CC1`, the inhibition is 14.1%. Then `Cc1cccc(NC2=NCC(=O)N2CCc2ccccc2)c1`, with -0.2%; and `O=C(/C=C/Nc1ccccc1Br)c1ccccn1`, with 60% (active); and `Cc1ccc(CCNC(=O)c2cc(-c3ccncc3)nc3ccc(S(=O)(=O)N4CCOCC4)cc23)cc1`, with -13.8%. For the molecule `COc1ccc(S(=O)(=O)N2CCCCC2)cc1NC(=O)CN(C)C1CCCCC1`, the inhibition was 8%.
